The text below walks through data of PubChem BioAssay (NCATS).

Where “and” joins values, the source holds several entries; their conditions need not be identical. Equal values may be shown once. Results filed as inconclusive are left out. Unmarked numbers belong to inactive results. Calls of active or inactive are those of the source. The call rests on the fitted dose curve; in most records, active means well fitted cell-killing curve with a large enough effect; inconclusive means small, poorly fitted or top-dose-only effect, or effect the other way; inactive means no such curve, though single readings can be large or run the other way.
Potency means the concentration at half of the fitted maximal effect.

This assay in a line: Viability qHTS for spleen associated tyrosine kinase inhibitor (SYKi) drug resistant MV4-11 cells (AID 1963824). Further: nearly all actives have a fitted effect of over 35% in size. The settings on record: SYKi-resistant MV4-11 viability, CellTiter-Glo, 72 h; series mostly up to 45 µM; viability, % of control: at the top concentration. The text has this:
Department of Medicine, Hematology/Oncology
University Hospital Frankfurt, Germany.
Trials have shown promising clinical activity of the selective SYK inhibitor entospletinib in patients with high expressing HOXA9/MEIS1 acute leukemias. As the development of resistance mechanisms is a common problem in the use of targeted drugs, we performed a chemical library screen to identify drug sensitivities in SYK inhibitor resistant AML cells. […] Glucocorticoids are potent immunosuppressants which work in part by inhibiting the transcription of cytokine genes.
Described herein is a viability screen to look for activity in the SYK inhibitor drug resistant cell line against four NCATS compound libraries (MIPE 5.0, NPC, NPACT, and Kinase) totaling 11372 compounds. Active hits were reacquired for confirmation and further secondary assay testing.
SEQUENCE No. (e.g., 1, 2, 3, etc.); […] (e.g., Cells, Incubation, Reagent, etc.); VALUE; DESCRIPTION.
1; Media; 2uL; white, solid-bottom Corning assay plate.
2; Compounds; 23nL; Echo acoustic dispenser.
3; Cell; 5uL; 500 cells per well.
4: Incubation; 72hr; 37 C, 5% CO2, 95% humidity.
5; Reagent; 3uL; CellTiter-Glo reagent (Promega).
6; Incubation; 10min; room temperature.
7; Detection; Luminescence; ViewLux plate reader (PerkinElmer).
NOTES (numbers refer to Sequence numbers above
1. Quantitative high-throughput screening (qHTS) of small molecule compounds was conducted on drug resistant SYKi MV4-11 cell line.
2. Twenty-three nanoliter of small molecule compounds were added to each assay plates using the Echo acoustic dispenser (Beckman Coulter).
3. Cells were seeded into the assay plates at a final density of 500 cells in 5uL of media per well using the Multidrop Combi dispenser.
4. Plates were covered with stainless steel gasketed lids and incubated for 72 hours at standard cell culture conditions.
5. Viability was assessed by adding 3uL of CellTiter-Glo detection reagent (Promega).
6. Plates were covered with gasket lids and incubated for 10 minutes at room temperature.
7. Luminescence was measured on a ViewLux plate reader (PerkinElmer).
Turning to `CCOc1ccc(Cc2nccc3cc(OCC)c(OCC)cc23)cc1OCC`, the Potency is 0.15 µM (active).
With `CC(O)CCCCn1c(=O)c2c(ncn2C)n(C)c1=O` (stereo not given), the “viability, % of control” value is 91%.
Consider `COc1cc2c(Nc3ccc(NC(=O)c4ccccc4)cc3)ncnc2cc1OCCCN1CCOCC1`, for which the Potency was 2.06 µM (active) and 2.09 µM (active).
Turning to `O=c1c(O)c(-c2ccc(O)c(O)c2)oc2cc(O)ccc12`, the Potency is 5.8 µM (active) and 9.34 µM (active).
Take `O=C(Nc1ccc([N+](=O)[O-])cc1Cl)c1cc(Cl)ccc1O`: the Potency is 1.16 µM (active) and 742 nM (active).
For `O=c1cc(-c2ccccc2)oc2cc(O)c(O)c(O)c12`, the Potency is 18.6 µM (active).
`Cc1c(C(=O)NCc2cccnc2)nn(-c2ccc(Cl)cc2Cl)c1-c1ccc(Cl)cc1`: the “viability, % of control” value is 78.8%.
As for `CCC(C)(C)C1CCc2c(sc(NC(=O)c3ccc(Br)cc3)c2C#N)C1` (stereo not given), the “viability, % of control” value is 110%.
For `C=C1CC23CC1CCC2C12OC(=O)C(C)(C(O)C(O)C1O)C2C3C(=O)O` (stereo not given), the “viability, % of control” value was 80.7%.
As to `COc1ccc(C2OCC3C(c4cc(OC)c5c(c4)OCO5)OCC23)cc1OC` (stereo not given), the Potency is 8.93 µM (active).
As for `NS(=O)(=O)c1cc2c(cc1Cl)NC(C(Cl)Cl)NS2(=O)=O` (stereo not given), the “viability, % of control” value is 92.7%.
Regarding `C[C@@H](O[C@H]1OCCN(Cc2n[nH]c(=O)[nH]2)[C@@H]1c1ccc(F)cc1)c1cc(C(F)(F)F)cc(C(F)(F)F)c1`, the Potency is 16.6 µM (active).
For `CN(C)Cc1ccc(-c2cnn3c(-c4cccc(NC(=O)c5cccc(C(F)(F)F)c5)c4)ccnc23)cc1`, the Potency is 3.66 µM (active).
In the case of `CCCc1cc(C(=O)N[C@H](Cc2ccc(-c3cccc(OC(F)(F)F)c3)nc2)C(=O)N[C@@H]2CCNC2)sc1C`, the Potency was 7.42 µM (active).
The same measure, in the same setting: the value for `NC(=O)OCC(COC(N)=O)c1ccccc1` was “inactive”.
Consider `C=C1CCC2(OC1)OC1CC3C4CC=C5CC(O)CC(O[C@@H]6OC[C@@H](O)[C@H](O)[C@H]6O)C5(C)C4CCC3(C)C1(O)C2C` (stereo not given in full), for which the “viability, % of control” value is 65.7% [at 17.3 µM].
On to `CCC(C(=O)OCCN(CC)CC)c1ccccc1` (stereo not given), for which the “viability, % of control” value was 100%.
Regarding `COc1cc(C=C2CCC/C(=C\c3ccc(O)c(OC)c3)C2=O)ccc1O`, the Potency is 3.35 µM (active).
`CN(C)CCn1cc(S(=O)(=O)c2cccc(F)c2)c2cccnc21`: the “viability, % of control” value was 68.5%.
Regarding `CC(C)C(=O)OCC(=O)[C@@]12O[C@H](C3CCCCC3)O[C@@H]1C[C@H]1[C@@H]3CCC4=CC(=O)C=C[C@]4(C)[C@H]3[C@@H](O)C[C@@]12C`, the Potency was 2.95 µM (active).
On to `Cc1nc(CN(C)c2ncnc3ccc(-c4ccc5c(c4)OCO5)cc23)cs1`, for which the Potency is 5.8 µM (active).
For the molecule `Nc1ccccc1NC(=O)c1ccc(CNC(=O)OCc2cccnc2)cc1`, the Potency is 366 nM (active) and 468 nM (active).
On the same count and under the same terms, with `Cc1cc(F)c(C(=O)Nc2cccc(-c3nncn3C(C)C)n2)cc1-n1cnc(C2CC2)c1` the figure was 5.25 µM (active).
As for `C=CC1(C)C=C2CCC3C(C)(C)C(O[C@@H]4O[C@@H](CO)[C@H](O)[C@H]4O)CCC3(C)C2CC1O[C@@H]1O[C@H](C)[C@H](O)[C@H](O)[C@H]1O` (stereo not given in full), the “viability, % of control” value is 75.9% [at 17.3 µM].
Take `CC(C)c1cc(-c2n[nH]c(=O)n2-c2ccc3c(ccn3C)c2)c(O)cc1O`: the Potency is 11.6 nM (active) and 16.6 nM (active).
As for `COC(=O)C1=CO[C@@H](O[C@@H]2O[C@H](CO)[C@@H](O)[C@H](O)[C@H]2O)C2C1CC(O)C2C` (stereo not given in full), the “viability, % of control” value was 86.4%.
With `CCOC(=O)c1ncn2c1CN(C)C(=O)c1cc(F)ccc1-2`, the Potency entry is “inactive”.
Regarding `CC[C@H](C)[C@H](NC(=O)[C@H](Cc1ccc(O)cc1)NC(=O)[C@@H](N)C(C)C)C(=O)N[C@@H](Cc1cnc[nH]1)C(=O)N1CCC[C@H]1C(=O)N[C@@H](Cc1ccccc1)C(=O)O`, the viability, % of control is 102% [at 4.97 µM].
Turning to `COc1cc2nc(N3CCC(N4CCCCC4)CC3)nc(NC3CCCCCC3)c2cc1OC`, the Potency was 1.03 µM (active).
Turning to `CC1(C)CNc2cc(NC(=O)c3cccnc3NCc3ccncc3)ccc21`, the Potency is 5.17 µM (active) and 5.9 µM (active).
Consider `CC(C)c1cc(C(C)C)c(CC(=O)NS(=O)(=O)Oc2c(C(C)C)cccc2C(C)C)c(C(C)C)c1`, for which the Potency was 4.68 µM (active).
On to `COC(=O)C1=COC(OC2OC(CO)C(O)C(O)C2O)C2C(C)C(OC(C)=O)C(OC(=O)c3ccccc3)C12` (stereo not given), for which the “viability, % of control” value is 9.24% [at 17.3 µM].
As to `Cc1cc(-n2nc3ccc(Cl)cc3n2)c(O)c(C(C)(C)C)c1`, the “viability, % of control” value is 80.2%.
On to `CN(C)CCCCC(=O)Nc1ccc(NC(=S)NC(=O)c2ccc(C(C)(C)C)cc2)cc1`, for which the Potency was 1.46 µM (active).
In the case of `Nc1nc2c(nc(Br)n2[C@@H]2O[C@@H]3COP(=O)(O)O[C@H]3[C@H]2O)c(=O)[nH]1`, the “viability, % of control” value was 92.1%.
As to `Cc1ccn(-c2cc(Cl)ccc2[C@@H](Oc2cc(-c3ccc(C[C@H](N)C(=O)O)cc3)nc(N)n2)C(F)(F)F)n1`, the Potency is 20.6 µM (active).
Consider `O=C1[C@H](O[C@@H]2O[C@H](CO)[C@@H](O)[C@H](O)[C@H]2O)Oc2ccccc2N1O`, for which the “viability, % of control” value was 87.5%.
`CCCCOc1ccc(C(=O)CCN2CCCCC2)cc1`: the Potency is 16.8 µM (active).
Same read-out and setting: with `COc1ccc(C(=O)N(CCC(C)C)Cc2nc(C)c(C)n2Cc2ccccc2C)c(OC)c1` the figure was 20.6 µM (active).
As for `CC/C=C\[C@H](O)[C@H](O)C1=C(C)C(=O)[C@]2(O1)C(=O)N[C@@](OC)(C(=O)c1ccccc1)[C@@H]2O`, the “viability, % of control” value was 86.6% [at 17.3 µM].
